Reference: PMC5892938, “SARNAclust: Semi-automatic detection of RNA protein binding motifs from immunoprecipitation data”
Whole data set: some 11,000 sequences, median “log2 fold change” near 0.00022, cut for the highest 2% near 0.34. The list shows a part of the results.

target: GST-SBP-SLBP (stem-loop binding protein) (Homo sapiens, UniProt Q14493 1-270); experiment: targeted RNA Bind-n-Seq; RBNS binding buffer: 25 mM Tris pH 7.5, 150 mM KCl, 3 mM MgCl2, 0.1% Tween, 0.5 mg/mL BSA, 1 mM DTT; 27 nM protein, 750 pM RNA pool; temperature not stated; high values mean tight binding; conditions: protein: recombinant; tags: N-terminal GST and SBP (pGEX6P1-SBP); structured_RNA
Outline: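 Read counts per sequence supply the binding signal, defined as the DEseq fold change on a binary-logarithm scale. These counts came from RNA of a designed, T7-transcribed oligo pool at 750 pM that bound 27 nM of GST-SBP-tagged protein, made in Rosetta(DE3) pLysS E. coli and glutathione-purified, in RBNS binding buffer. The bound RNA was reverse transcribed with a 10-nucleotide barcoded primer, PCR-amplified and sequenced on a MiSeq with 200-cycle paired-end reads, then processed with FLASH and HISAT2 and collapsed by barcode.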

| Sequence | binding signal [log2 fold change] |
| --- | --- |
| GGUCACGUCUCAAUCAACUCACAAGAGGGGGGGAAAACCCCUUUACCCUCACUCUCAACAGCUCGCAGUCAAG | 0.304 ± 0.385 |
| GGUCACGUCUCAAUCAACUCGCAAGAGGGGGGGAAAACCCCUUUACCCUCACAAUCAACAGCUCGCAGUCAAG | 0.536 ± 0.414 |
| GGUCACGUCUCAAUCAACUCAUAAGAGGGGGGGAAAACCCCUUUACCCUCACACUCAACAGCUCGCAGUCAAG | 0.455 ± 0.444 |
| GGUCACGUCUCAAUCAACUCAAUCUCAGGAGUUUUCUCCUGCUAUUUCAACAGCUCGCAGUCAAG | 0.339 ± 0.222 |
| GGUCACGUCUCAAUCAACUCAGUCCCAGGAGUUUCCUCCUGUAAAUUCAACAGCUCGCAGUCAAG | 0.371 ± 0.28 |
| GGUCACGUCUCAAUCAACUCAAUCCCAGGAGUUUCCUCCUGUUUUUUCAACAGCUCGCAGUCAAG | 0.312 ± 0.215 |
| GGUCACGUCUCAAUCAACUCUUUCUCAGGAGUUUCCUCCUGCAUUUUCAACAGCUCGCAGUCAAG | 0.312 ± 0.164 |
| GGUCACGUCUCAAUCAACUCAAUCCCAGGAGUUUGCUCCUGCAUAUUCAACAGCUCGCAGUCAAG | 0.355 ± 0.208 |
| GGUCACGUCUCAAUCAACUCAUCCUCAGGAGUUUGCUCCUGCAUAUUCAACAGCUCGCAGUCAAG | 0.313 ± 0.205 |
| GGUCACGUCUCAAUCAACUCAUCUCCAGGAGUUUCCUCCUGCUUUUUCAACAGCUCGCAGUCAAG | 0.328 ± 0.198 |
| GGUCACGUCUCAAUCAACUCAGUCUCAGGAGUUUCCUCCUGCUAUUUCAACAGCUCGCAGUCAAG | 0.343 ± 0.24 |
| GGUCACGUCUCAAUCAACUCAUCCUCAGGAGUUUCCUCCUGCAAACUCAACAGCUCGCAGUCAAG | 0.314 ± 0.204 |
| GGUCACGUCUCAAUCAACUCAUCCGCAGGAGUUUCCUCCUGGUAUUUCAACAGCUCGCAGUCAAG | 0.483 ± 0.25 |
| GGUCACGUCUCAAUCAACUCAUCCCCAGGAGUUUGCUCCUGCAUUCUCAACAGCUCGCAGUCAAG | 0.306 ± 0.225 |
| GGUCACGUCUCAAUCAACUCAGUCCCAGGAGUUUUCUCCUGCUAAUUCAACAGCUCGCAGUCAAG | 0.335 ± 0.235 |
| GGUCACGUCUCAAUCAACUCUUAAGAGGGGGGGAAAACCCCUUUACCCUCAACGUCAACAGCUCGCAGUCAAG | 0.385 ± 0.451 |
| GGUCACGUCUCAAUCAACUCUUAAGAGGGGGGGAAAACCCCUUUACCCUCGCCAUCAACAGCUCGCAGUCAAG | 0.455 ± 0.394 |
| GGUCACGUCUCAAUCAACUCUUAAGAGGGGGGGAAAACCCCUUUACCCUCAAAAUCAACAGCUCGCAGUCAAG | 0.666 ± 0.398 |
| GGUCACGUCUCAAUCAACUCUUCUCCCAGGGAAAUCCCUGGUAUACUCAACAGCUCGCAGUCAAG | 0.329 ± 0.25 |
| GGUCACGUCUCAAUCAACUCAAUCCCCAGGGAAAUCCCUGGUAAAUUCAACAGCUCGCAGUCAAG | 0.453 ± 0.315 |
| GGUCACGUCUCAAUCAACUCUUCUCCCAGGGAAAGCCCUGGUAAACUCAACAGCUCGCAGUCAAG | 0.33 ± 0.26 |

| Sequence | binding signal [log2 fold change] |
| --- | --- |
| GGUCACGUCUCAAUCAACUCAACUCCCAGGGAAACCCCUGGUAAAUUCAACAGCUCGCAGUCAAG | 0.307 ± 0.342 |
| GGUCACGUCUCAAUCAACUCUUCUCCCAGGGAAAUCCCUGGUAAACUCAACAGCUCGCAGUCAAG | 0.359 ± 0.267 |
| GGUCACGUCUCAAUCAACUCAUCGCCCAGGGAAAGCCCUGGUUAAUUCAACAGCUCGCAGUCAAG | 0.329 ± 0.337 |
| GGUCACGUCUCAAUCAACUCUUCUUCCAGGGAAAUCCCUGGCAAACUCAACAGCUCGCAGUCAAG | 0.309 ± 0.268 |
| GGUCACGUCUCAAUCAACUCAUCCCCCAGGGAAAUCCCUGGUUAAUUCAACAGCUCGCAGUCAAG | 0.368 ± 0.293 |
| GGUCACGUCUCAAUCAACUCUUCUUCCAGGGAAAUCCCUGGUAAUUUCAACAGCUCGCAGUCAAG | 0.413 ± 0.238 |
| GGUCACGUCUCAAUCAACUCAAUCUCCAGGGAAAUCCCUGGCUAAUUCAACAGCUCGCAGUCAAG | 0.315 ± 0.249 |
| GGUCACGUCUCAAUCAACUCAAUCUCCAGGGAAAUCCCUGGUUAAUUCAACAGCUCGCAGUCAAG | 0.348 ± 0.266 |
| GGUCACGUCUCAAUCAACUCUAAAGAGGGGGGGAAAACCCCUUUACCCUCAUCAUCAACAGCUCGCAGUCAAG | 0.394 ± 0.392 |
| GGUCACGUCUCAAUCAACUCUAAAGAGGGGGGGAAAACCCCUUUACCCUCCUACUCAACAGCUCGCAGUCAAG | 0.315 ± 0.441 |
| GGUCACGUCUCAAUCAACUCAUUAGAGGGGGGGAAAACCCCUUUACCCUCAUCAUCAACAGCUCGCAGUCAAG | 0.333 ± 0.443 |
| GGUCACGUCUCAAUCAACUCUAUAGAGGGGGGGAAAACCCCUUUACCCUCAUCAUCAACAGCUCGCAGUCAAG | 0.306 ± 0.416 |
| GGUCACGUCUCAAUCAACUCCUCAGAGGGGGGGAAAACCCCUUUACCCUCAUUAUCAACAGCUCGCAGUCAAG | 0.4 ± 0.421 |
| GGUCACGUCUCAAUCAACUCUCAAGAGGGGGGGAAAACCCCUUUACCCUCAUUAUCAACAGCUCGCAGUCAAG | 0.622 ± 0.45 |
| GGUCACGUCUCAAUCAACUCCUCAGAGGGGGGGAAAACCCCUUUACCCUCCUUAUCAACAGCUCGCAGUCAAG | 0.431 ± 0.416 |
| GGUCACGUCUCAAUCAACUCACUAGAGGGGGGGAAAACCCCUUUACCCUCAUCGUCAACAGCUCGCAGUCAAG | 0.311 ± 0.421 |
| GGUCACGUCUCAAUCAACUCACUAGAGGGGGGGAAAACCCCUUUACCCUCAUUAUCAACAGCUCGCAGUCAAG | 0.408 ± 0.406 |
| GGUCACGUCUCAAUCAACUCCUCAGAGGGGGGGAAAACCCCUUUACCCUCCCAUUCAACAGCUCGCAGUCAAG | 0.356 ± 0.426 |
| GGUCACGUCUCAAUCAACUCCACGGAGGGGGGGAAAACCCCUUUACCCUCAAAUUCAACAGCUCGCAGUCAAG | 0.543 ± 0.46 |
| GGUCACGUCUCAAUCAACUCCCCAGAGGGGGGGAAAACCCCUUUACCCUCAAAUUCAACAGCUCGCAGUCAAG | 0.402 ± 0.428 |
| GGUCACGUCUCAAUCAACUCUCUAGAGGGGGGGAAAACCCCUUUACCCUCCCAUUCAACAGCUCGCAGUCAAG | 0.325 ± 0.44 |
